S2 tox – viability counter-screen for ATXN expression inhibitors; S2 cells (HEK-293 line with an ATXN2-luciferase reporter) viability, CellTiter-Fluor protease fluorescence, 24 h; Potency, µM (top dose mostly 56.7 µM), most hits filed as cytotoxic; 400,000 tested, 0.49% active; AID 651635; further: nearly all actives have a fitted effect of over 40% in size
DT40 TDP1 no CPT – qHTS for Inhibitors of human tyrosyl-DNA phosphodiesterase 1 (TDP1): qHTS in cells in absence of CPT | DT40 Tdp1-/- hTDP1 cells, no CPT, ATP luminescence, 48 h | Potency, µM (titrated, usually from 46.2 µM), inactives show at the highest dose activity change, negative = growth inhibition, hits mostly inhibitors | 420,000 tested, 15% active; further: on the % scale 0 is the no-effect control and ±100 the full control effect; nearly all actives have a fitted effect of over 55% in size
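Cells were dispensed at 400 per well, compounds added by pin tool, plates incubated ≥48 hr at 37 °C, then CellTiter-Glo added for 30 min at room temperature before luminescence reading. Line: DT40 Tdp1-/- complemented with hTDP1; camptothecin omitted.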
HepG2 viability – HepG2 cytotoxicity, counter-screen for TGF-b inhibitors; HepG2 CAGA-GFP viability, ATP luminescence, 18 h; Potency, µM (highest dose often 46.1 µM), for the others: top-dose activity change, negative = cytotoxicity, actives largely listed as cytotoxic; 410,000 tested, 0.76% active
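CellTiter-Glo luminescence gave cytotoxicity after 18 hours at 37 degrees C. The cells were HepG2 CAGA-GFP in 1% FBS DMEM, stimulated with 500 pg/mL TGF-beta after compound addition. %Activity was normalised to no-cell wells (complete cell-killing) and DMSO (no toxicity), and curves were fitted and classified.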
DT40 TDP1 CPT – DT40-hTDP1 cell growth loss with CPT | chicken DT40 Tdp1-/-;hTDP1 cells + 20 nM CPT, ATP luminescence, 48 h | Potency, µM (doses to about 46.2 µM), for inactives: at the top dose activity change, negative = growth inhibition, hits mostly inhibitors | 420,000 tested, 12% active | AID 686979; further: on the % scale 0 is the no-effect control and ±100 the full control effect; nearly all actives have a fitted effect of over 55% in size
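Cell growth measured by CellTiter-Glo luminescence after a minimum 48 h, 37 C compound exposure with 20 nM CPT in Tdp1-knockout DT40 cells stably expressing hTDP1, seeded 400/well; qHTS titration format.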
ATXN2 expr inh – reduces ATXN2 reporter expression in HEK-293 cells; 360,000 tested, 0.72% active; Potency, µM (series often up to 57 µM), for inactives: top-dose activity change, negative = inhibition, actives largely listed as inhibitors; AID 1745845; HEK-293 ATXN2-luciferase reporter, luminescence, 24 h; further: on the % scale 0 is the no-effect control and ±100 the full control effect; nearly all actives have a fitted effect of over 55% in size
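qHTS (up to 57 uM final) was run with 24 h compound exposure of reporter cells at 37 °C. Each well was multiplexed: SteadyGlo luminescence measured ATXN2-luciferase expression after a fluorogenic Gly-Phe-AFC viability readout (25 uM final).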
TGFb SMAD3 inh – TGF-b pathway inhibition; HepG2 CAGA-GFP TGF-b/SMAD3 reporter, GFP fluorescence, 18 h; TGF-beta stimulated, 500 pg/mL final; Potency, µM (series often up to 46.1 µM), for inactives: top-dose activity, negative = inhibition, hits mostly inhibitors; 410,000 tested, 1.2% active; AID 588855; further: on the % scale 0 is the no-effect control and ±100 the full control effect; nearly all actives have a fitted effect of over 65% in size
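HEPG2 CAGA-GFP reporter cells (1000/well, DMEM with 1% FBS) received compounds, then recombinant TGF-beta at 500 pg/mL final for 18 hours at 37 degrees C. Per-cell GFP summed per well was normalised to unstimulated and stimulated DMSO controls before curve fitting.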
* marks the source's active call; other numbers are inactive results; i = inactive; ? = inconclusive; · = no result shown; ! = not confirmed by another sample; [ ] = another dose, or the depositor's remark. Most compounds without a hit are left out; they make up all but 17% or so of the library. The call rests on the fitted dose curve; in most records, active means well fitted curve in the direction sought with a large enough effect; inconclusive means small, poorly fitted or top-dose-only effect, or another doubt; inactive means no such curve, though single readings can be large; an effect the other way counts as inactive or inconclusive. Potency means the concentration at half of the fitted maximal effect.

SMILES | S2 tox | DT40 TDP1 no CPT | HepG2 viability | DT40 TDP1 CPT | ATXN2 expr inh | TGFb SMAD3 inh
CCOC(=O)c1c(SC)[nH]c2c(Cl)cccc2c1=O | i | -12.0% | -34.3% | 5.5% | -15.0% | 11.8%
COc1ccc(CCNC(=O)C(=O)NCC2CCCN2S(=O)(=O)c2ccccc2)cc1OC (stereo not given) | ? | 13µM* | -2.8% | ? | -20.4% | -3.0%
COc1ccc(CN2C(=O)C(CC(=O)NC3CCCCC3)CC(C(=O)N(C(C)C)C(C)C)=C2C)cc1 (stereo not given) | i | 14.6µM* | 1.6% | ? | -6.0% | 5.3%
Cc1nc2ccccc2c(=O)n1/N=C/c1ccc(O)cc1 | i | -9.2% | -2.4% | -2.2% | 1.3% | -1.1%
COc1cc2c(cc1OC)-c1cc(OCCN3CCOCC3)nc(=O)n1CC2 | i | ? | 1.9% | 23.1µM* | 9.6% | 0.6%
COc1cccc(Nc2nc(N)c([N+](=O)[O-])c(NCc3ccccc3)n2)c1 | · | ? | -36.6% | ? | · | ?
O=C1C=CC(=O)N1c1ccc(Nc2ccccc2)cc1 | i | 5.8µM* | -6.8% | 5.8µM* | 18.4% | -6.3%
O=C(/C=C/c1ccco1)OCC(=O)c1ccc(OC(F)F)cc1 | i | 0.9% | -7.5% | -5.1% | -14.5% | 6.3%
O=C(/C=C/c1ccc(Cl)cc1)N1CCN(c2c(Cl)cccc2[N+](=O)[O-])CC1 | ? | 14.6µM* | 3.7% | ? | -13.0% | ?
CC(=O)c1cccc(-c2ccnc3c2CC(C(=O)Nc2ccc(C(C)C)cc2)O3)c1 (stereo not given) | i | 10.3µM* | -31.2% | 23.1µM* | 30.5% | -8.3%
CN(C(=O)COC(=O)c1ccccc1C(=O)c1ccccc1)c1ccccc1 | i | -5.2% | -0.8% | ? | -8.8% | 6.6%
COCCNC(=S)N/N=C(\C)c1ccc(Cl)c(Cl)c1 | i | 20.6µM* | -58.2% | 23.1µM* | 14.6% | 8.91µM*
COc1ccc(Cl)c2sc(N(CCN(C)C)C(=O)C3=COCCO3)nc12 | i | ? | 2.4% | -22.4% | -6.7% | -4.5%
CCN1C(=O)C(c2ccc(O)cc2)(c2ccc(O)cc2)c2ccccc21 | i | -1.5% | 40.9% | 1.8% | -0.4% | 29.7%
CCN(CCCNC(=O)c1nn(-c2ccc(OC)c(Cl)c2)c(=O)c2c1c1ccccc1n2C)c1cccc(C)c1 | i | -23.1% | -14.8% | ? | 0.1% | 6.6%
COc1cccc(NC(=O)CN(C)C(=O)c2cc(-c3ccccc3)nc3ccc(C)cc23)c1 | i | 10.3µM* | -5.4% | 13µM* | -8.1% | 10.6%
COc1ccc(CNC(=O)CN2N=C(c3ccc(Cl)cc3)CCC2=O)cc1 | · | -35.4% | -21.1% | ? | · | -23.9%
Nc1[nH]n2c(=O)cc(-c3ccccc3)nc2c1N=Nc1ccccc1 | 31.6µM* | 5.17µM* | -30.3% | 3.26µM* | ? | -15.5%
C/C(=N\Nc1nc(C)c(C)s1)c1ccc([N+](=O)[O-])cc1 | · | 20.6µM* | -18.4% | ? | 29.9µM* | 8.6%
O=C(O)COc1ccccc1/C=N/NC(=O)COc1ccc(-c2ccccc2)cc1 | i | 29.1µM* | -4.1% | 2.7% | 0.4% | -5.6%
O=C(C1CCCN(S(=O)(=O)c2cccnc2)C1)N1CCN(c2ccccn2)CC1 (stereo not given) | i | ? | -3.4% | -15.9% | -3.7% | -0.1%
COc1ccccc1/C=C/C(=O)NCC(=O)N/N=C/c1ccccc1 | i | 5.6% | -4.2% | 3.5% | -4.0% | 2.1%
CCn1c(SCC(=O)Nc2oc(C)c3c(C)n[nH]c(=O)c23)nc2sc(C)c(C)c2c1=O | i | ? | 1.5% | ? | -8.2% | -0.6%
Cc1noc(C)c1COC(=O)c1ccccc1Sc1ccccc1C#N | i | ? | -18.1% | 25.9µM* | -3.6% | -1.6%
COc1cc(/C=C2\CCC(C3CCCC3)C2=O)ccc1OC(C)C (stereo not given) | i | ? | 2.0% | ? | 5.0% | 3.6%
SMILES | S2 tox | DT40 TDP1 no CPT | HepG2 viability | DT40 TDP1 CPT | ATXN2 expr inh | TGFb SMAD3 inh
O=C(NCC(=O)N1CCN(c2ccccc2)CC1)c1ccc(Br)o1 | i | -24.3% | 13.5% | 2.2% | 0.0% | -1.3%
CC(=O)Nc1cccc(OCC(O)Cn2c(C)nc3ccccc32)c1 (stereo not given) | i | 16.4µM* | -14.2% | ? | -0.3% | 9.5%
CSc1ccccc1C(=O)C1CCCN(C(=O)NC(C)C)C1 (stereo not given) | i | -23.1% | -4.3% | -24.9% | 3.5% | 16.9%
CS(=O)(=O)N(CC(O)Cn1c2ccccc2c2ccccc21)c1ccccc1 (stereo not given) | i | ? | -0.7% | ? | -14.7% | ?
Cc1cc(C(C)(C)C)cc(CN2CCN(S(=O)(=O)c3cccs3)CC2)c1O | i | 0.184µM* | -28.5% | -6.5% | · | -10.5%
CCOc1ccc2nc(CN3CCN(Cc4ccccc4OCC)C(CCO)C3)ccc2c1 (stereo not given) | i | 25.9µM* | -27.6% | 23.1µM* | -16.3% | -16.0%
C/C=C1\NC(=O)[C@H]2CSSCC/C=C/[C@H](CC(=O)N[C@H](C(C)C)C(=O)N2)OC(=O)C(C(C)C)NC1=O (stereo not given in full) | 4.47µM* | 0.0013µM* | · | 0.0015µM* | · | ·
O=S1(=O)CCC(NC(=S)NC2CCS(=O)(=O)C2)C1 (stereo not given) | i | -7.0% | 27.4% | 34.5% | -22.5% | -3.0%
CC(C)c1ccc(Nc2nc(Nc3ccc(Cl)cc3)nc(N3CCOCC3)n2)cc1 | · | 11.2µM* | 2.8% | ? | · | 21.5%
COC(=O)[C@@]1(Cc2ccccc2)[C@@H]2C(=CC(=O)[C@H]2CC(=O)C(=O)N(C)C)CN1C(=O)c1ccccc1 | 20µM* | 8.2µM* | -51.3% | 9.2µM* | 28.2µM* | ?
Cc1ccc(Cl)cc1-n1c(SCC(=O)NCc2ccccc2)nc2n[nH]c(C)c2c1=N | i | ? | -31.7% | ? | -18.1% | -26.2%
CCCc1c(C(=O)N/N=C(/C)c2ccncc2)nnn1-c1nonc1N | i | -8.0% | -18.4% | 9.7% | -14.7% | 3.1%
COc1cc(C)ccc1OCC(=O)NCC1CCCO1 (stereo not given) | i | -0.5% | -8.0% | 1.0% | 14.3% | -1.1%
COc1ncccc1-c1cc2nc(NCCCN(C)C)n(C)c(=O)c2s1 | i | 8.2µM* | -39.8% | 8.2µM* | -20.4% | ?
CC1=C(C(=O)Nc2ccc(C)cc2C)C(c2cccs2)n2nc(SCc3cccc(C)c3)nc2N1 (stereo not given) | i | 18.4µM* | -2.4% | 20.6µM* | 3.4% | 0.4%
CCOc1ccc(NC(=O)c2cccc3ccccc23)cc1 | i | 8.2µM* | 6.4% | 11.6µM* | · | 22.2%
